Screening data (PubChem BioAssay)
This is a sample that favours compounds with a hit; in the whole collection about 4.1% have one here.
DAX1 inh-1: inhibitors of DAX1 repression of SF-1 activated StAR promoter; HEK293T StAR-luciferase reporter, SF-1/DAX-1 repression relief; inhibition, % at 6.8 µM; 370,000 compounds, 1.1% hits; AID 652010;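 active = inhibition above the mean over all tested compounds plus 3 SD, cut at about 3.6% in these data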;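 note: 0% = DAX-1 cells with DMSO and 100% = cells lacking DAX-1 with DMSO; higher inhibition means more luminescence from relief of DAX-1 repression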
hcDAF-12 act: activators of H. contortus DAF-12 nuclear receptor; HEK293 hcDAF-12 lit1-tk-luc reporter, luminescence; 0% DMSO, 100% Δ7-dafachronic acid; activation, % at 6.8 µM; 370,000 compounds, 1.4% hits; AID 652067;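 active = activation above the mean of all tested compounds plus 3 SD, cut at about 5.5% in these data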;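 note: 100% = response to 3 µM Δ7-dafachronic acid high control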
hgDAF-12 ag: hgDAF-12 agonism, primary luciferase screen; HEK293 GAL4-hgDAF12 UAS-luciferase reporter, agonist luminescence; normalized to butyrate control; activation, % at 6.8 µM; 370,000 compounds, 1.8% hits; AID 687014;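 active = activation above a cutoff set at the mean of all screened compounds plus 3 SD, cut at about 10% in these data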;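 note: 0% = DMSO wells and 100% = sodium butyrate wells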
ssDAF12 agonist: activators of S. stercoralis DAF-12 nuclear receptor. HEK293 ssDAF-12/GRIP1 lit1-tk-luc reporter, luminescence; % of 3 µM dafachronic acid response. activation, % at 6.8 µM. 370,000 compounds, 1% hits. AID 652126;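 active = activation above the mean over all tested compounds plus 3 SD, cut at about 0.9% in these data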;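 note: 0% = DMSO-only wells and 100% = 3 µM delta7-dafachronic acid wells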
DAX1 inh-2: inhibitors of human orphan nuclear receptor DAX1 (NR0B1) | HEK293 Gal4-DAX1 luciferase reporter, luminescence | inhibition, % at 6.75 µM | 340,000 compounds, 0.99% hits | AID 504766;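 active = inhibition above the mean over all tested compounds plus 3 SD, cut at about 4.2% in these data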;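 note: 0% = DAX1-transfected cells with DMSO and 100% = empty-vector control cells with DMSO; inhibition shows as a rise in luminescence from relieved DAX1 repression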
hgDAF12 conf: hgDAF-12 agonism, confirmation assay | 3,300 compounds, 80% hits | HEK293 GAL4-hgDAF12 luciferase reporter, agonist mode; percent of butyrate response | shares compounds with hgDAF-12 ag | activation, % at 6.8 µM;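 active = mean activation over triplicate wells above the hit cutoff derived from the earlier primary screen, cut at about 11% in these data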;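 note: 0% = DMSO low control and 100% = 2 mM sodium butyrate high control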
LXRb DAF12 ctr: counter-screen for DAF-12 agonists: agonists of human LXR-beta; shares compounds with hgDAF-12 ag; 3,300 tested, under 10 active; HEK293 Gal4-LXR luciferase reporter, 24 h; activation, % at 6.8 µM; AID 743051;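 active = mean activation of the triplicate above a set limit carried over from the primary screen, none filed active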
Target sequence (P55055 whole entry, looked up, the tested form may be a part): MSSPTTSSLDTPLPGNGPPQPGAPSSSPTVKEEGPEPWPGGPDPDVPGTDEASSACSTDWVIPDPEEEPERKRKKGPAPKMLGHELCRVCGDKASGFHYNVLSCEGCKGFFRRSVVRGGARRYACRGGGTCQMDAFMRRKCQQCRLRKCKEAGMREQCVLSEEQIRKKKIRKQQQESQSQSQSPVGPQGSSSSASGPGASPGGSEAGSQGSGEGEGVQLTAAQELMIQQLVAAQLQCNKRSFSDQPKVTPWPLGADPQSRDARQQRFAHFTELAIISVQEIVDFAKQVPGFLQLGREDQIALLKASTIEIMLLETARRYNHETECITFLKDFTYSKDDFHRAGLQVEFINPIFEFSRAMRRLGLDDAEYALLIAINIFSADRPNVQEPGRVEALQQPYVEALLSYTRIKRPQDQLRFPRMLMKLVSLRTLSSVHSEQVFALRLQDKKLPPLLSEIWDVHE
Numbers without * were called inactive; x = no result given.

SMILES	DAX1 inh-1	hcDAF-12 act	hgDAF-12 ag	ssDAF12 agonist	DAX1 inh-2	hgDAF12 conf	LXRb DAF12 ctr
COc1ccccc1/C=C/C(=O)Nc1ccc2c(c1)OCCO2	3	5	17*	0	-2	18*	1
O=C(N/N=C/c1ccccc1Cl)c1cccc(F)c1	3.7*	3	17*	0	2	13*	1
OC[C@@H]1CN(Cc2ccc(-c3ccccc3)cc2)C[C@H](n2cnc3c(N4CCCC4)ncnc32)O1	-1	1	-4	-2	x	x	x
O=C(Nc1ccc(Br)cn1)c1ccc(Cl)s1	2	5	15*	0	2	14*	1
CCN(CC(=O)Nc1ccccc1OC)CC(=O)Nc1c(Cl)ccc(C)c1Cl	-1	-2	0	-2	0	x	x
Nc1nc2ccccc2n1C(=O)c1cccs1	3	5	15*	1.0*	1	13*	1
CC(C)(C)c1ccc(C(=O)Nc2cccc([N+](=O)[O-])c2)cc1	3	3	14*	0	2	14*	0
O=C(NCc1ccccc1)C(c1ccccc1)n1c(=O)c(-c2ccco2)nc2ccccc21 (configuration not stated)	0	-2	-2	-1	x	x	x
COC(=O)c1cc(-c2cccc(C(F)(F)F)c2)c(=O)n2c1CCC2	-1	2	1	-1	x	x	x
C#CCN1C(=O)[C@]2(OCCC=C[C@H]2C)c2ccccc21	2	1	1	-1	x	x	x
Cc1ccc2c(c1)NC(=O)C(CC(=O)NCCCN1CCCCC1C)O2 (configuration not stated)	-1	3	2	-1	1	x	x
O=C(CSc1nnc(C2COc3ccccc3O2)o1)NC1CCCCC1 (configuration not stated)	0	-2	1	0	1	x	x
CC(OC(=O)CNC(=O)c1ccco1)C(=O)N(C)c1ccccc1 (configuration not stated)	0	1	5	-2	1	x	x
Nc1ccccc1N=Cc1ccc(-c2cccc(Cl)c2)o1	2	3	22*	1.3*	3	15*	0
S=C(NCc1cccc(Cl)c1)OC1CCC12CCC(c1ccccc1)CC2 (configuration not stated)	0	0	3	-1	x	x	x
COc1ccc(/C=N/Nc2nccnc2Cl)c(OC)c1	3	2	21*	0	2	13*	0
COc1ccc(CNc2ncccc2[N+](=O)[O-])cc1	1	-1	5	0	0	x	x
c1ccc(CSc2ncn(-c3ccccc3)n2)cc1	2	5	14*	0	5.0*	19*	1
CCCCNC(=O)c1cc(-c2ccc(OC)cc2)on1	2	1	17*	0	2	16*	1
CC[C@@H](CCC1CCCCC1)CN(c1ccccc1)S(C)(=O)=O	-1	-2	1	-1	x	x	x
COc1cccc(C(=O)Nc2ccc(C(F)(F)F)n(C)c2=O)c1	2	6.3*	18*	-1	2	14*	1
O=C1C(=NO)CCCc2ccccc21	-1	-2	1	-1	2	x	x
Nc1c(-c2cccs2)cnn1-c1nc(-c2ccc(Cl)cc2Cl)cs1	-1	1	1	-1	3	x	x
CN(C)c1ccc(C2=NOC(CN3C(=O)c4ccccc4S3(=O)=O)C2)cc1 (configuration not stated)	3	5	13*	0	3	18*	1
CCOC(=O)CSc1nc2cc3c(cc2cc1C#N)OCO3	3	4	14*	1	2	15*	1
SMILES	DAX1 inh-1	hcDAF-12 act	hgDAF-12 ag	ssDAF12 agonist	DAX1 inh-2	hgDAF12 conf	LXRb DAF12 ctr
COc1cccc(COc2ccc3c(C)cc(=O)oc3c2)c1	3	3	16*	0	3	14*	1
COc1cccc(-c2cc(C(=O)Nc3cccnc3)no2)c1	1	1	15*	0	0	21*	0
O=C(/C=C/c1ccc(-c2ccccc2)cc1)NC1=NCCS1	x	4	18*	0	x	14*	0
COc1cc(N)ccc1NC(=O)c1cc2ccccc2o1	1	4	17*	0	4	9	1
COc1cccc(CSc2nc3ccncc3[nH]2)c1	3	2	15*	0	-1	14*	1
COC(=O)C(C)Oc1ccc(-c2nccc(-c3cccs3)n2)cc1 (configuration not stated)	1	0	6	-1	0	x	x
O=C(NCc1ccccc1)[C@@H]1CCCN1C(=O)[C@H]1CCCN1C(=O)c1cccc2ccccc12	-1	2	-2	-1	x	x	x
Nc1ccc2nc(SCc3cccc(F)c3)sc2c1	0	2	16*	-1	0	12*	1
Cc1cccc(N2CC(O)(c3cccs3)[N+]3=C2CCCC3)c1C (configuration not stated)	0	0	-3	-2	0	x	x
O=C(O)c1c(Cl)nc2ccccn12	-1	-1	2	-1	-2	x	x
COc1cccc(NC(=O)COC(=O)c2ccccc2F)c1	1	-2	-1	-2	-1	x	x
COc1ccccc1C(=O)O/N=C(\N)c1ccccc1Cl	2	4	17*	0	3	11*	0
COc1cc(NC(=O)C2CCCN(S(=O)(=O)c3cccs3)C2)cc(OC)c1 (configuration not stated)	-1	-3	5	-1	x	x	x
CCCCOCCCNC(=O)C[C@@H]1C(=O)N(Cc2ccc(OC)cc2)C2=CCN(C(=O)OC(C)(C)C)C[C@]21C(=O)OCC	-1	-3	0	-2	x	x	x
c1cnc(SCCOc2ccc3c(c2)CCC3)nc1	3.7*	4	15*	0	7.6*	17*	1
CCCCOCCCNC(=O)C[C@@H]1C[C@@]2(C(=O)OC)CC(C)(C)CC=C2N(Cc2ccccc2)C1=O	0	0	-4	-1	x	x	x
CCNC(=O)N(C)[C@H]1C[C@H]2c3[nH]c4c(-c5ccccc5)cccc4c3CCN2C(=O)[C@H]1[C@H](C)O	-1	0	-3	-1	x	x	x
O=C(Nc1ccc2[nH]c(=S)sc2c1)c1ccccc1	3.7*	1	14*	-1	1	12*	1
Cc1ccc(NC(=O)c2cc3cccc([N+](=O)[O-])c3[nH]2)cc1	2	4	13*	1.3*	4	19*	1
O=[N+]([O-])c1cccc(C2=Nn3c(nnc3-c3ccccc3)SC2)c1	-2	-2	6	-1	x	x	x
Cc1ccc(NC(=O)Cc2noc3ccccc23)nc1	1	-1	4	-1	-1	x	x
COC1=C[C@H](C(=O)NCc2ccc(Br)cc2)[C@H](C)[C@@H](c2ccccc2)CC1=O	0	-2	-3	-1	x	x	x
